# Experimental data taken from publication PMC5540273 (PLoS ONE, 2017).
# Test system: ACVRL1
# Conditions: concentration: 1 μM,replicates: in singlicate; n = 1
# 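Note: KINOMEscan kinase panel screen.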
row,SMILES,%Inh [%]
1,CN(c1ccc2c(c1)nc(NCc1ccc(F)cc1)n2C)c1ccnc(Nc2ccc(CS(C)(=O)=O)cc2)n1.Cl [GW813244],0
2,Cn1ccc2ncnc(Oc3ccc(NC(=O)Nc4cnn(C(C)(C)C)c4)c(Cl)c3)c21,17
3,O=C(Nc1cccc(C(F)(F)F)c1)c1cccc(Oc2ccc3nccn3n2)c1,0
4,COc1cc2ncn(-c3cc(OCC4CCCCC4)c(C(N)=O)s3)c2cc1OC [GSK204559],0
5,Cc1n[nH]c2cc(Nc3ccnc(Nc4cccc(CN5CCOCC5)c4)n3)ccc12 [GW682569],17
6,CS(=O)c1ccc(-c2coc3ccc(-c4n[nH]c(=O)o4)cc23)cc1 (centres unmarked),0
7,Cl.Cl.NC[C@H](CC1CCCCC1)NC(=O)c1ccc(-c2ccnc3[nH]ccc23)s1 [GSK1581428],0
8,Cl.c1ccc(Oc2ccc(Nc3ccnc4cc(-c5ccc(CN6CCNCC6)o5)ccc34)cc2)nc1 [GW567142],0
9,O=C(Nc1cccc(Oc2ccc3nccn3n2)c1)Nc1cccc(C(F)(F)F)c1,0
10,Cc1nnc(-c2ccc3occ(-c4ccc(S(C)=O)cc4)c3n2)o1 (centres unmarked),0
11,Cc1ccc(C(=O)Nc2ccc(Oc3ccc4nc(NC(=O)C5CC5)cn4c3)c(F)c2)c(=O)n1-c1ccccc1,0
12,C[C@@H](Oc1cc(-n2cnc3cc(-c4cnn(C)c4)ccc32)sc1C(N)=O)c1ccccc1Cl [GSK580432],0
13,CCN1CCN(CCCC(=O)Nc2n[nH]c3nc(-c4ccc(O)cc4)c(Br)cc23)CC1 [SB-731579],63
14,COC(=O)c1cccc(NC(=O)NC2CCN(c3ccnc(Nc4cc(OC)c(OC)c(OC)c4)n3)C2)c1 (centres unmarked) [GSK1379767],0
15,CS(=O)(=O)Nc1ccc(-c2ccnc3[nH]ccc23)cc1 [GSK993273],0
16,CCOC(=O)N1CCC(n2cnc(-c3ccc(F)cc3)c2-c2ccnc(N)n2)CC1 [SB-219952],10
17,CN1CCN(CCCNc2nccc(-c3c(-c4ccc(F)cc4)nn4cc(C(N)=O)ccc34)n2)CC1 [GW622475],77
18,Cl.Nc1n[nH]c2cc(-c3ccccn3)ccc12 [GSK2189892],0
19,CC(=O)c1c(-c2ccncc2)[nH]c(-c2ccncc2)c1C [GW493036],0

row,SMILES,%Inh [%]
1,CS(=O)(=O)c1cccc(CNc2nc(Nc3ccc4c(c3)[C@@H]3C[C@@H]4CNC3=O)ncc2C(F)(F)F)c1,0
2,CNC(=O)c1ccccc1Nc1nc(Nc2cccc(CS(C)(=O)=O)c2)ncc1C.O=CO [GSK1520489],2
3,Cn1cc(-c2cccc3c(N)c(C(N)=O)nnc23)cn1,3
4,Cn1ccc2ncnc(Oc3ccc(NC(=O)Nc4cccc(C(F)(F)F)c4)c(F)c3)c21,7
5,Nc1nccc(-c2ccc3c(N)n[nH]c3c2)n1 [GSK1034945],0
6,COc1cccc(C2=C(Nc3cccc(Cl)c3)C(=O)NC2=O)c1 [SB-341556],0
7,CCn1c(-c2nonc2N)nc2cncc(CNC3CCNCC3)c21.Cl [SB-747651],0
8,Cn1ccc2ncnc(Oc3ccc(NC(=O)Nc4cncc(C(F)(F)F)c4)c(Cl)c3)c21,0
9,C[C@@H]1CCN(C(=O)N2CCCC2)C[C@@H]1N(C)c1ncnc2[nH]ccc12,0
10,CC(C)S(=O)(=O)N1CCN(Cc2ccc3c(c2)nc(NC(=O)c2ccsc2)n3C[C@H](O)c2ccccc2)CC1 [GW635815],0
11,C[C@@H]1CNc2c(sc3ccc4nc(-c5ccc(O)cc5)ccc4c23)C(=O)N1,45
12,c1ccc(Oc2ccc(Nc3ccnc4ccc(-c5ccccn5)cc34)cc2)cc1 [GW407034],0
13,Cn1ccc2ncnc(Oc3ccc(NC(=O)Nc4ccnc(C(F)(F)F)c4)c(Cl)c3)c21,63
14,CC(=O)Nc1ccc(-c2cc3ncnc(SCC(=O)O)c3s2)cc1,27
15,COc1cccc(OC)c1C(=O)Nc1cccc(-c2nn3ccccc3c2-c2ccnc(Nc3cccc(F)c3)n2)c1 [GSK361065],7
16,COC(=O)c1cccc(NC(=O)NC2CCN(c3ccnc(NCc4ccc(F)cc4)n3)CC2)c1 [GSK1379860],0
17,CCn1c(-c2nonc2N)nc2cncc(Br)c21 [SB-738004],0
18,Cc1ccc(CC(=O)N2CCc3cc(-c4cn(C)c5ncnc(N)c45)ccc32)cc1 [GSK2634758],0

# Test system: T1, ADCK3
# T1 construct: gene CABC1
# Conditions: concentration: 1 μM,replicates: in singlicate; n = 1
row,SMILES,%Inh [%]
1,CN(c1ccc2c(c1)nc(NCc1ccc(F)cc1)n2C)c1ccnc(Nc2ccc(CS(C)(=O)=O)cc2)n1.Cl [GW813244],0
2,Cn1ccc2ncnc(Oc3ccc(NC(=O)Nc4cnn(C(C)(C)C)c4)c(Cl)c3)c21,0
3,O=C(Nc1cccc(C(F)(F)F)c1)c1cccc(Oc2ccc3nccn3n2)c1,14
4,COc1cc2ncn(-c3cc(OCC4CCCCC4)c(C(N)=O)s3)c2cc1OC [GSK204559],11
5,Cc1n[nH]c2cc(Nc3ccnc(Nc4cccc(CN5CCOCC5)c4)n3)ccc12 [GW682569],19
6,CS(=O)c1ccc(-c2coc3ccc(-c4n[nH]c(=O)o4)cc23)cc1 (centres unmarked),0
7,Cl.Cl.NC[C@H](CC1CCCCC1)NC(=O)c1ccc(-c2ccnc3[nH]ccc23)s1 [GSK1581428],13
8,Cl.c1ccc(Oc2ccc(Nc3ccnc4cc(-c5ccc(CN6CCNCC6)o5)ccc34)cc2)nc1 [GW567142],0
9,O=C(Nc1cccc(Oc2ccc3nccn3n2)c1)Nc1cccc(C(F)(F)F)c1,0
10,Cc1nnc(-c2ccc3occ(-c4ccc(S(C)=O)cc4)c3n2)o1 (centres unmarked),2
11,Cc1ccc(C(=O)Nc2ccc(Oc3ccc4nc(NC(=O)C5CC5)cn4c3)c(F)c2)c(=O)n1-c1ccccc1,13
12,C[C@@H](Oc1cc(-n2cnc3cc(-c4cnn(C)c4)ccc32)sc1C(N)=O)c1ccccc1Cl [GSK580432],13
13,CCN1CCN(CCCC(=O)Nc2n[nH]c3nc(-c4ccc(O)cc4)c(Br)cc23)CC1 [SB-731579],0
14,COC(=O)c1cccc(NC(=O)NC2CCN(c3ccnc(Nc4cc(OC)c(OC)c(OC)c4)n3)C2)c1 (centres unmarked) [GSK1379767],21
15,CS(=O)(=O)Nc1ccc(-c2ccnc3[nH]ccc23)cc1 [GSK993273],12
16,CCOC(=O)N1CCC(n2cnc(-c3ccc(F)cc3)c2-c2ccnc(N)n2)CC1 [SB-219952],15
17,CN1CCN(CCCNc2nccc(-c3c(-c4ccc(F)cc4)nn4cc(C(N)=O)ccc34)n2)CC1 [GW622475],96.7
18,Cl.Nc1n[nH]c2cc(-c3ccccn3)ccc12 [GSK2189892],11
19,CC(=O)c1c(-c2ccncc2)[nH]c(-c2ccncc2)c1C [GW493036],4

row,SMILES,%Inh [%]
1,CS(=O)(=O)c1cccc(CNc2nc(Nc3ccc4c(c3)[C@@H]3C[C@@H]4CNC3=O)ncc2C(F)(F)F)c1,0
2,CNC(=O)c1ccccc1Nc1nc(Nc2cccc(CS(C)(=O)=O)c2)ncc1C.O=CO [GSK1520489],0
3,Cn1cc(-c2cccc3c(N)c(C(N)=O)nnc23)cn1,15
4,Cn1ccc2ncnc(Oc3ccc(NC(=O)Nc4cccc(C(F)(F)F)c4)c(F)c3)c21,18
5,Nc1nccc(-c2ccc3c(N)n[nH]c3c2)n1 [GSK1034945],1
6,COc1cccc(C2=C(Nc3cccc(Cl)c3)C(=O)NC2=O)c1 [SB-341556],24
7,CCn1c(-c2nonc2N)nc2cncc(CNC3CCNCC3)c21.Cl [SB-747651],1
8,Cn1ccc2ncnc(Oc3ccc(NC(=O)Nc4cncc(C(F)(F)F)c4)c(Cl)c3)c21,2
9,C[C@@H]1CCN(C(=O)N2CCCC2)C[C@@H]1N(C)c1ncnc2[nH]ccc12,7
10,CC(C)S(=O)(=O)N1CCN(Cc2ccc3c(c2)nc(NC(=O)c2ccsc2)n3C[C@H](O)c2ccccc2)CC1 [GW635815],0
11,C[C@@H]1CNc2c(sc3ccc4nc(-c5ccc(O)cc5)ccc4c23)C(=O)N1,0
12,c1ccc(Oc2ccc(Nc3ccnc4ccc(-c5ccccn5)cc34)cc2)cc1 [GW407034],12
13,Cn1ccc2ncnc(Oc3ccc(NC(=O)Nc4ccnc(C(F)(F)F)c4)c(Cl)c3)c21,0
14,CC(=O)Nc1ccc(-c2cc3ncnc(SCC(=O)O)c3s2)cc1,0
15,COc1cccc(OC)c1C(=O)Nc1cccc(-c2nn3ccccc3c2-c2ccnc(Nc3cccc(F)c3)n2)c1 [GSK361065],0
16,COC(=O)c1cccc(NC(=O)NC2CCN(c3ccnc(NCc4ccc(F)cc4)n3)CC2)c1 [GSK1379860],5
17,CCn1c(-c2nonc2N)nc2cncc(Br)c21 [SB-738004],25
18,Cc1ccc(CC(=O)N2CCc3cc(-c4cn(C)c5ncnc(N)c45)ccc32)cc1 [GSK2634758],6
